{"source": "PubChem BioAssay AID488890", "about": "(Southern Research Specialized Biocontainment Screening …, 2010)", "note": "Hit rate of the full screen: of about 320,000 compounds, about 1,300 (0.41%) were called active. About 3% were inconclusive and are not listed. No rule for the calls is given here. The list is a sample of the results. Entries with a potency or affinity are not part of this list."}
{"experiment": "growth inhibition of non-replicating M. tuberculosis (AID 488890);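 also: plate controls were DMSO cells for no effect and high antibiotic wells for full effect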", "settings": "Mycobacterium tuberculosis non-replicating, at 25 µM, stronger effect = higher value", "units": {"inhibition": "%"}}
{"smiles": "CC1CCCCC1NC(=O)CN1C(=O)NC(C)(c2ccc(OC(F)F)cc2)C1=O", "note": "(stereo unspecified)", "inhibition": -1.28}
{"smiles": "Cc1ccccc1NC(=O)c1ccc2ccccc2c1", "inhibition": 40.9}
{"smiles": "CCCn1nnnc1NC(=O)COc1ccc(Cl)c(C)c1", "inhibition": 74.2}
{"smiles": "CCCn1nnnc1NCc1ccc(Cl)cc1Cl", "inhibition": 1.4}
{"smiles": "CCn1nnnc1NC(=O)c1ccc2ccccc2c1", "inhibition": -1.96}
{"smiles": "Cc1nnc(NC(=O)c2ccc3ccccc3c2)s1", "inhibition": 9.74}
{"smiles": "CCCn1nnc(NC(=O)c2ccc3ccccc3c2)n1", "inhibition": -1.15}
{"smiles": "CCCn1nnnc1NC(=O)c1cc(Br)ccc1OC", "inhibition": 66.1}
{"smiles": "CCCCC(=O)Nc1nnnn1CCC", "inhibition": 12.9}
{"smiles": "CC(Oc1ccccc1)C(=O)OCC(=O)Nc1ccc2c(c1)OCO2", "note": "(stereo unspecified)", "inhibition": 23.9}
{"smiles": "CCOC(=O)c1sc2nc(C)nc(N3CCN(S(=O)(=O)c4ccccc4)CC3)c2c1C", "inhibition": 34.9}
{"smiles": "CCOC(=O)c1c(-c2ccccc2Cl)cn2ccccc12", "inhibition": 3.48}
{"smiles": "CCCCn1c(=O)[nH]c(=O)c2c1nc(-c1ccc(C(F)(F)F)cc1)n2C", "inhibition": 2.06}
{"smiles": "C=CCn1c(CCC)nc2ccccc21", "inhibition": 59.2}
{"smiles": "Cc1ccc(CNC(=O)COC(=O)CSc2ccc(Br)cc2C)cc1", "inhibition": 71.4}
{"smiles": "CN(CC(=O)Nc1cccc(F)c1)C(=O)c1ccccc1OCC(=O)Nc1cccc(C(F)(F)F)c1", "inhibition": 1.32}
{"smiles": "CCc1cc2cc(C)ccc2nc1SCC(=O)NNC(=O)c1ccco1", "inhibition": -31.6}
{"smiles": "O=C(O)c1cccc(S(=O)(=O)N2CCC(n3nnc4cc(C(F)(F)F)ccc43)CC2)c1", "inhibition": 3.59}
{"smiles": "CC(=O)c1cccc(NC(=O)N(c2ccccc2)c2ccccc2)c1", "inhibition": 4.45}
{"smiles": "Cc1ccc(S(=O)(=O)NCCc2nnc3ccc(SCC(=O)Nc4nc(C)cs4)nn23)cc1", "inhibition": -6.91}
{"smiles": "CC1=CC(C)(C)Nc2ccc(OC(=O)CN3C(=O)c4cccc5cccc(c45)C3=O)cc21", "inhibition": 78.9}
{"smiles": "CC1=CC(C)(C)Nc2ccc(OC(=O)CCN3C(=O)c4ccccc4C3=O)cc21", "inhibition": 19}
{"smiles": "COc1ccc([C@H]2CC(=O)C=C(c3cccc(OC(F)(F)F)c3)C2)cc1", "inhibition": 24.7}
{"smiles": "NC(=O)Nc1cc(Cl)ccc1Cl", "inhibition": -13.6}
{"smiles": "NC(=O)N/N=C1\\CCS(=O)(=O)c2ccc(F)cc21", "inhibition": 1.74}
{"smiles": "S=C(NC1CCCCCC1)NC1CCCC1", "inhibition": 71.8}
{"smiles": "c1ccc(-c2nc3ccccc3[nH]2)nc1", "inhibition": 20.2}
{"smiles": "O=c1[nH]c(-c2ccncc2)nc2ccccc12", "inhibition": 26.6}
{"smiles": "O=C(COc1ccc(/C=N/NC(=O)C(=O)N2CCCCCC2)cc1)Nc1ccccc1Cl", "inhibition": 74.1}
{"smiles": "Cc1ccc(C)c(S(=O)(=O)NCC(c2ccco2)N2CCc3ccccc3C2)c1", "note": "(stereo unspecified)", "inhibition": 10.8}
{"smiles": "CC(NC(=O)c1ccc(N(C)C)c([N+](=O)[O-])c1)c1ccc(-n2ccnc2)cc1", "note": "(stereo unspecified)", "inhibition": 8.22}
{"smiles": "COc1ccc(C(=O)NC(C)c2ccc(-n3ccnc3)cc2)cc1[N+](=O)[O-]", "note": "(stereo unspecified)", "inhibition": 6.19}
{"smiles": "O=C(Nc1ccccc1C(F)(F)F)c1ccsc1", "inhibition": -9.54}
{"smiles": "CN(Cc1cnn(C)c1)Cc1nc(COc2ccccc2)no1", "inhibition": 12.5}
{"smiles": "COc1ccc(OC)c(NC(=O)CSC2=NN3CCCC(=O)N=C3S2)c1", "inhibition": -10.2}
{"smiles": "O=C(CNCc1ccco1)Nc1ccccc1-n1cccc1", "inhibition": 5.71}
{"smiles": "O=C(NCC(c1ccco1)N1CCN(c2ccccc2)CC1)C(=O)NC1CCCCC1", "note": "(stereo unspecified)", "inhibition": -8.96}
{"smiles": "Cc1cc2c(cc1C)N(C(=O)CSC1=NCCS1)C(C)(C)c1ssc(=S)c1-2", "inhibition": 27.9}
{"smiles": "Cn1c(O)c(N=NC(=O)c2cc(-c3cccs3)nc3ccccc23)c2ccccc21", "inhibition": -7.82}
{"smiles": "O=C(COc1cc(O)c2c(=O)cc(-c3ccccc3)oc2c1)c1ccccc1", "inhibition": -7.87}
{"smiles": "COc1ccc(C(=O)c2ccccc2)c(O)c1", "inhibition": 26.2}
{"smiles": "O=C(COc1ccc2oc(-c3ccccc3)cc(=O)c2c1)Nc1ccccc1", "inhibition": 52.2}
{"smiles": "CCOC(=O)c1cc(=O)c2ccc(OCC(=O)Nc3ccccc3)cc2o1", "inhibition": 0.19}
{"smiles": "Cc1ccc(OCC(=O)OCC(=O)c2ccccc2)cc1C", "inhibition": 20.6}
{"smiles": "CC(C)(C)OC(=O)COc1cc(O)c2c(=O)cc(-c3ccccc3)oc2c1", "inhibition": 53.9}
{"smiles": "NC(=O)c1ccc(NC(=O)CN2CCOCC2)cc1", "inhibition": -9.52}
{"smiles": "Oc1ccc(/C=N/NP(=S)(c2ccccc2)c2ccccc2)c(O)c1O", "inhibition": -2.4}
{"smiles": "COc1ccc(OC)c(/C=C/C(=O)OCC(=O)NCc2cccs2)c1", "inhibition": 22.8}
{"smiles": "N#Cc1cnn2c(N)c(-c3ccc(Cl)cc3)cnc12", "inhibition": -16.2}
{"smiles": "CCn1c(CC(=O)Nc2ccc(C)cc2)nnc1SCC(=O)N1CCN(c2ccccc2)CC1", "inhibition": 21}
{"smiles": "Cc1cc(NC(=O)/C=C/c2ccccc2)no1", "inhibition": 17.2}
{"smiles": "COC(=O)c1cc(/C=C/c2ccccc2)[nH]n1", "inhibition": 15.2}
{"smiles": "Cc1cccc(C)c1NC(=S)NCCCN1CCCC1=O", "inhibition": -28.2}
{"smiles": "CCOc1ccc(N(CC(=O)Nc2ccc(OC)cc2OC)S(=O)(=O)c2c(C)[nH]c(=O)[nH]c2=O)cc1", "inhibition": 25.1}
{"smiles": "O=c1oc(-c2cccs2)nc2ccccc12", "inhibition": 48.8}
{"smiles": "O=c1c2cnn(-c3ccccc3)c2nc(-c2cccs2)n1-c1ccc(Br)cc1", "inhibition": 8.85}
